Test results reported in the supplement of paper PMC6555819.

System: RARb homodimer (NR concentration 270 nM)
Assay: PBM binding z-score (relative to random genomic background probes); higher = stronger binding; sequences stand for … in GC…GCGATTGACAGCGTAGAATGAAGG
Outline: (§1)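 Custom Agilent 4×180K protein-binding microarrays carried double-stranded probes, each with a 34-nt variable region. These regions held direct-repeat seeds, single-nucleotide variants, half-site ablations and random human genomic background sequences. Ligand-free nuclear receptor dimers were incubated on the arrays for 1 h, antibodies against each partner (one per run) detected binding, and scanned fluorescence was regression-normalized. Binding z-scores take the random background probes as reference.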

In order of rising PBM binding z-score:
1. ATCGAAAGATCGAGGTGAGTATAGAGAAAGGGAA  -0.0948
2. CCGACTGGGGCAAGGATACCATAACGCACAGCCA  0.07
3. TTACCAAGGTGAAAGATCGTTGATGCACGCCTTG  0.0757
4. TCATATAGGAAATACAGGTGAAAGTCGGCATCTA  0.167
5. TCGAGTACGTTAGGGGCATTCAGAATGGCGTCGA  0.267
6. CCGAGTAGGTTATTGGGCATTCAGGCAACGGTGA  0.361
7. TCTTGTAGATCTAAGGTTAAGAAAGCCGAAGCCT  0.513
8. CCTAGCAGGCCAATCTGGGTCGCTCAAGGCTTGA  0.548
9. AGTCAAAGTCCATCTAGGTAACGTAAGATATGCT  0.564
10. AGAATGAGGTTACCAAAGATCTGGGAAACGCTTG  0.57
11. CTAACGAGGGCATGAGTTGATAGCAAATGCCGAT  0.671
12. TTACCAAGGAGAGCTGAGGTCGTTGATCCAACTC  0.714
13. ACTATTAGTTGAGACGAGGCCAACCGATAGGTTG  0.728
14. AGAATGAGGTTATACGTTGATCAGGGAAGAAAGT  0.786
15. AGAACGAGGGCACCCTGAGTTGATAGCAGAGTAG  0.823
16. TCCATTAGTTGATTAGGGCAACCGAAACAGCGGA  0.875
17. TCATATTGGTAAACAGGTGAAAGTCCGTAAGTTA  0.882
18. GCGATTGGGGCATCAGCAGGTTACCATAACTTAA  0.917
19. GGAACGAGGGCACAGTTGATAGCATCTGTCGACG  0.918
20. AGAACGAGGGCAATGAGTTGACAGCACGGGTGGC  1.2
21. TCTGTTAGTTGAAGGGCAACCGACGAGTCCGTTT  1.22
22. AGAACGAGGGCACGCTTAGTTGATAGCAGAGTAG  1.38
23. CCGACTGGGGCATGAGGTTACCATAAGCCAGCCC  1.43
24. TCTATAAGTTGAAGGGCAACCGACGAGTCCGTTT  1.49
25. TAGCCTAGGTCAGAGCGGGCCAGTATACGCTATA  1.85
26. ATCTCTAGGTAAGACTAAGTTCAGTGAAGAACGC  1.85
27. TCTATTAGTTAAAGGGCAACCGACGAGTCCGTTT  2.17
28. GCTGCTAGGTCAGGTTGGTCAGCTAGCGGGTACG  2.7
29. ATCTGTAGGTTACATCCGGGTCATTCAGGCTATG  3
30. CCTTACGGGTCACTGACAGGTTATAGCCTTTGGA  3.15
31. TATACCGGGTCAAAGGCCAGAGTACGAATGTCGA  3.15
32. CGAACTAGGTCATCCAGGACAGTGTATACATTGA  3.16
33. TCTAGAAGGCCAGAGGGTCACTCAAGAGGTACGG  3.16
34. CCTCGGAGGACAACAGGAGGTCAGAGATGCCAGA  3.66
35. TGTCAAAGTTCAACGGTAACGTAAGTATCCACAC  3.79
36. CCTACTGTGCCAAAGGTCATTGATTCCAATGCTC  4.59
37. GCTAGTTGGTCAGTGAAAGGTCACACACCGGTCG  4.96
38. CCTCGGAGGACAAAAGGTCAGAGCTGTCCGCTTT  5.18
39. CGTCCAAGGTCAGAGAGGTCAGTTAATGCCGAGT  5.24

System: RARg:RXRa (NR concentration 270 nM, RXRa partner concentration 90 nM)
Assay: as above
Outline: as §1

In order of rising PBM binding z-score:
1. CCGAGTAGGTTATTGGGCATTCAGGCAACGGTGA  0.0352
2. TTACCAAGGAGAGCTGAGGTCGTTGATCCAACTC  0.0578
3. TCGAGTACGTTAGGGGCATTCAGAATGGCGTCGA  0.169
4. CCGACTGGGGCAAGGATACCATAACGCACAGCCA  0.225
5. ATCGAAAGATCGAGGTGAGTATAGAGAAAGGGAA  0.227
6. ACTATTAGTTGAGACGAGGCCAACCGATAGGTTG  0.273
7. TCTTGTAGATCTAAGGTTAAGAAAGCCGAAGCCT  0.36
8. TCATATTGGTAAACAGGTGAAAGTCCGTAAGTTA  0.412
9. TCATATAGGAAATACAGGTGAAAGTCGGCATCTA  0.527
10. AGTCAAAGTCCATCTAGGTAACGTAAGATATGCT  0.538
11. TCCATTAGTTGATTAGGGCAACCGAAACAGCGGA  0.57
12. CCTAGCAGGCCAATCTGGGTCGCTCAAGGCTTGA  0.673
13. TTACCAAGGTGAAAGATCGTTGATGCACGCCTTG  0.744
14. GCGATTGGGGCATCAGCAGGTTACCATAACTTAA  0.779
15. TCTATAAGTTGAAGGGCAACCGACGAGTCCGTTT  0.829
16. TCTGTTAGTTGAAGGGCAACCGACGAGTCCGTTT  0.835
17. ATCTCTAGGTAAGACTAAGTTCAGTGAAGAACGC  0.933
18. TCTATTAGTTAAAGGGCAACCGACGAGTCCGTTT  1.22
19. GGAACGAGGGCACAGTTGATAGCATCTGTCGACG  1.28
20. CCGACTGGGGCATGAGGTTACCATAAGCCAGCCC  1.29
21. CTAACGAGGGCATGAGTTGATAGCAAATGCCGAT  1.31
22. AGAACGAGGGCAATGAGTTGACAGCACGGGTGGC  1.33
23. AGAATGAGGTTATACGTTGATCAGGGAAGAAAGT  1.49
24. AGAACGAGGGCACCCTGAGTTGATAGCAGAGTAG  1.54
25. AGAACGAGGGCACGCTTAGTTGATAGCAGAGTAG  1.76
26. AGAATGAGGTTACCAAAGATCTGGGAAACGCTTG  1.94
27. TAGCCTAGGTCAGAGCGGGCCAGTATACGCTATA  2.55
28. GCTGCTAGGTCAGGTTGGTCAGCTAGCGGGTACG  2.69
29. TCTAGAAGGCCAGAGGGTCACTCAAGAGGTACGG  3.17
30. CCTCGGAGGACAACAGGAGGTCAGAGATGCCAGA  3.42
31. ATCTGTAGGTTACATCCGGGTCATTCAGGCTATG  3.79
32. CGAACTAGGTCATCCAGGACAGTGTATACATTGA  3.92
33. TATACCGGGTCAAAGGCCAGAGTACGAATGTCGA  4.74
34. CCTACTGTGCCAAAGGTCATTGATTCCAATGCTC  5.61
35. GCTAGTTGGTCAGTGAAAGGTCACACACCGGTCG  5.66
36. TGTCAAAGTTCAACGGTAACGTAAGTATCCACAC  5.69
37. CCTTACGGGTCACTGACAGGTTATAGCCTTTGGA  5.69
38. CCTCGGAGGACAAAAGGTCAGAGCTGTCCGCTTT  6.04
39. CGTCCAAGGTCAGAGAGGTCAGTTAATGCCGAGT  6.43
